The list is not random: actives were taken first. Their share in the collection is about 2.4%.
PGK inhibitor: T. brucei PGK inhibition; Potency, µM (series often up to 57.5 µM), hits mostly inhibitors; PGK/GAPDH coupled, Kinase-Glo luminescence, 60 min; 0.043% of 380,000 active; P07378; note: nearly all actives have a fitted effect of over 60% in size
Target sequence (P07378 whole entry, looked up): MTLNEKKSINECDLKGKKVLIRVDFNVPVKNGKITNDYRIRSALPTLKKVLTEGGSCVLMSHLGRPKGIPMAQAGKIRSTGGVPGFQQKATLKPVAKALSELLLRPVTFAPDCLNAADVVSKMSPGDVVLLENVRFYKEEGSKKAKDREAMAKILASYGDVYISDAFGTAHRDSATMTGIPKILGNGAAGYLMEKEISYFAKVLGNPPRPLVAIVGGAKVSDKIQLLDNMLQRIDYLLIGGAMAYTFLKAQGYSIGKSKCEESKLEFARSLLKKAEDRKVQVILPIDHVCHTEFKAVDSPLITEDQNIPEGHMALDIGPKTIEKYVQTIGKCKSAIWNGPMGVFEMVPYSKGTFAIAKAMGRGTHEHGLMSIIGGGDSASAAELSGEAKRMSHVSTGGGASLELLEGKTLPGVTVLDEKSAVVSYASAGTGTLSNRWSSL
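Luminescent ATP detection (Kinase-Glo Plus) follows a 60-minute room-temperature incubation, with wells lacking PGK as controls. Buffer: 100 mM TEA (pH 7.6), 5 mM MgCl2, 0.01% Tween-20. Coupling enzyme GAPDH (100 nM final) supplies unstable 1,3-BPG in-well.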
POLH inh: DNA polymerase eta (human) inhibition; Potency, µM (highest dose often 114 µM), most hits filed as inhibitors; recombinant Pol eta, fluorescent DNA replication assay; Q9Y253; 1.2% of 390,000 active
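Pol eta at 10 nM preincubated with compounds 15 min at room temperature; reaction started with fluorescent substrate (50 nM final) and read kinetically at 0 and 10 min.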
FEN1 inh: blocks human flap endonuclease 1. Potency, µM (highest dose often 114 µM), most hits filed as inhibitors. Recombinant FEN1 flap cleavage, fluorescence, 15 min. P39748. 0.35% of 390,000 active; note: nearly all actives have a fitted effect of over 65% in size
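Concentration–response screening of FEN1 (10 nM): 15 min compound preincubation at room temperature, reaction started with 50 nM substrate and read at 0 and 15 min. Corrected, normalized data were fitted by a four-parameter Hill equation.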
POLK inh: inhibitors of human DNA polymerase kappa. Q9UBT6. purified Pol kappa, fluorescent DNA synthesis assay, 10 min. Potency, µM (series often up to 107 µM), most hits filed as inhibitors. 0.53% of 400,000 active. AID 588579
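Here, compound and 10 nM enzyme are combined for 15 min at room temperature; adding 50 nM substrate (final) starts DNA synthesis, tracked by fluorescence at 0 and 10 min against buffer-only wells.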
POLB inh: DNA polymerase beta (human) inhibition; P06746; Pol beta primer extension/strand displacement, fluorescence kinetic; Potency, µM (series often up to 114 µM), actives largely listed as inhibitors; 1.3% of 340,000 active; AID 485314
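Homogeneous kinetic assay of primer extension and strand displacement by 10 nM Pol beta, preincubated 15 min at room temperature with compound before 50 nM substrate (final) was added. Read at 0 and 10 min; four-parameter Hill fit.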
Pol iota inh: DNA polymerase iota (human) inhibition; 1% of 390,000 active; AID 588590; Potency, µM (series often up to 115 µM), actives largely listed as inhibitors; Pol iota fluorescent replication assay, 10 min
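Fluorescent replication assay read twice, at 0 min and 10 min after adding 50 nM (final) substrate. Enzyme (10 nM) and compounds were first incubated 15 min at room temperature; enzyme-free buffer wells were negative controls.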
Of the large screens only hits and unclear results are named; the others gave an inactive call; ! = a repeat was not active. Calls come from the whole dose curve; as a rule, active = well fitted curve in the direction sought with a large enough effect; inconclusive = small, poorly fitted or top-dose-only effect, or another doubt; inactive = no such curve, though single readings can be large; an effect the other way counts as inactive or inconclusive.

O=C(NCc1ccc(F)cc1)c1ccc(CS(=O)(=O)c2ccc(Cl)cc2)o1	POLB inh inconclusive
COc1ccc(C(=O)COC(=O)CN2CC(=O)Oc3ccccc32)cc1Br	POLB inh inconclusive, Pol iota inh 25µM
O=c1oc(-c2cccnc2)nc2ccccc12	none
CCOc1ccc(OCC)c(NC(=O)C(NS(=O)(=O)c2ccc(Br)s2)c2ccccc2)c1 (stereo unspecified)	none
COc1ccccc1CNc1ncnc2ccc(-c3ccccc3C#N)cc12	none (no result: PGK inhibitor, POLH inh, FEN1 inh, POLB inh, Pol iota inh)
CC(C)NC(=O)COC(=O)/C=C/c1ccco1	PGK inhibitor inconclusive, POLH inh inconclusive, POLB inh 40µM, Pol iota inh 79µM
Cc1c(Cl)cccc1NC(=O)CSc1nc2ncccc2o1	none
O=c1[nH]c2cc3c(cc2cc1CN(Cc1ccccc1)Cc1nnnn1Cc1ccco1)OCCO3	POLH inh inconclusive, POLK inh inconclusive, POLB inh 32µM, Pol iota inh 18µM
Cc1cccc(NC(=S)N2CCN(C(=O)c3ccco3)CC2)c1C	none
COc1ccc(-c2ccc(C#N)c(SCC(=O)Nc3sc4c(c3C#N)CCC4)n2)cc1	none
Cc1cccc(NC(=O)CSCc2nc3c(nnn3Cc3ccc(F)cc3)c(=O)[nH]2)c1C	none
CCNC(=O)c1c(NC(=O)c2nc(SC)ncc2Cl)sc2c1CCCC2	none (no result: PGK inhibitor, POLH inh, POLB inh)
O=c1cc(-c2cccc(O)c2)oc2cc(O)ccc12	none (no result: PGK inhibitor, POLH inh, FEN1 inh, POLB inh, Pol iota inh)
O=C(Nc1ccc2c(c1)CCCN2C(=O)c1cccs1)c1cccc(C(F)(F)F)c1	none
CC(C)(C)c1ccccc1OCCCCCNCCO	Pol iota inh 70.8µM
Cc1ccc(/C=c2\sc3nc(-c4cccs4)nn3c2=O)o1	POLH inh inconclusive, POLK inh inconclusive, POLB inh 18µM, Pol iota inh inconclusive
CCOc1ccccc1-c1nc(-c2ccc(NC(=O)Cc3ccc(OC)cc3)cc2)no1	POLH inh inconclusive, POLB inh 32µM, Pol iota inh inconclusive
O=C(NC[C@@H]1CCCO1)c1cccc2c1C(=O)c1ccc(Cl)cc1S2(=O)=O	POLH inh inconclusive (no result: POLB inh)
COc1ccc2c(c1)C=C/C2=C\c1ccc(N(C)C)cc1	none (no result: PGK inhibitor, POLH inh, POLB inh)
O=c1cc(-c2ccc(O)cc2)oc2c1ccc1ccccc12	POLH inh 56.2µM (no result: POLB inh)
COc1ccc2nc(N/C(N)=N/C(=S)Nc3cccc(C)c3)nc(C)c2c1	FEN1 inh inconclusive
COc1c2c(c(CCC(=O)O)c3c1C=CC(C)(C)O3)OC(C)(C)C=C2	POLH inh 17.8µM, Pol iota inh inconclusive (no result: POLB inh)
CC(=O)c1ccc(S(=O)(=O)Nc2ccc(-c3ccc(N4CCCCC4)nn3)cc2)cc1	POLH inh 79µM, POLB inh inconclusive, Pol iota inh inconclusive
O=C(Nc1ccccc1O)c1ccc2c(c1)C(=O)N(N1C(=O)c3ccccc3C1=O)C2=O	POLB inh 28µM
CCOc1ccc(CCNC(=O)c2cnc3sc(N4CCCCCC4)nn3c2=O)cc1	Pol iota inh 89µM
COc1ccc(OC)c(N(CC(=O)NCc2ccccc2)S(=O)(=O)c2ccccc2)c1	FEN1 inh inconclusive
CCOc1cc(NC(=O)c2ccco2)c(OCC)cc1NC(=O)c1cc(OC)c(OC)c(OC)c1	none
O=C(CCS(=O)(=O)c1ccccc1)Nc1ccc2c(c1)OCO2	POLK inh inconclusive, POLB inh 11.2µM, Pol iota inh inconclusive
Nc1nc(Cl)nc2c1ncn2[C@@H]1O[C@H](CO)[C@H](O)C1F (stereo partly specified)	none (no result: PGK inhibitor, POLH inh, FEN1 inh, POLB inh, Pol iota inh)
O=c1cc(-c2ccco2)oc2c1ccc1ccccc12	POLH inh inconclusive, POLB inh 17.8µM
CCCCNC(=O)CCC(=O)NNc1nc2ccccc2c2nc(-c3ccccc3)nn12	POLB inh 89µM!
CC1(C)CC(=O)C2=C(C1)c1c(ccc3ccccc13)NC2c1ccc(OCC(=O)O)cc1 (stereo unspecified)	POLK inh inconclusive, POLB inh 45µM
O=C(CSc1nc(=O)n2cc(Cl)ccc2n1)NCCc1ccccc1	POLH inh 25µM, Pol iota inh inconclusive (no result: POLB inh)
CSCC[C@H](NC(=O)[C@H](Cc1ccccc1)NC[C@@H](NC[C@@H](N)CS)C(C)C)C(=O)O	none (no result: PGK inhibitor, POLH inh, FEN1 inh, POLB inh, Pol iota inh)
CCc1ccc2nc(NC(=O)c3ccc(N4C(=O)CCC4=O)cc3)sc2c1	none
Cc1oc2cc3oc(=O)c(CC(=O)N[C@@H](C)C(=O)NC(Cc4ccc(Cl)cc4)C(=O)O)c(C)c3cc2c1C (stereo partly specified)	none
O=C(Nc1cccc(S(=O)(=O)NC2=NCCCCC2)c1)C1COc2ccccc2O1 (stereo unspecified)	POLH inh inconclusive, POLB inh 13µM, Pol iota inh inconclusive
Cc1ccc(NC(=O)CN(C)C(=O)c2cccc(S(=O)(=O)NCc3ccco3)c2)cc1	POLH inh inconclusive, POLK inh inconclusive, Pol iota inh 56µM (no result: POLB inh)
Cc1cc(-c2csc(NC(=O)c3ccc(=O)[nH]c3)n2)c(C)n1Cc1ccccc1	POLB inh 20µM
C=CCN1[C@@H](C(C)C)COCCS1(=O)=O	none (no result: PGK inhibitor, POLH inh, POLB inh)
Cc1noc(C)c1-c1ccc2ncnc(N(C)Cc3ccco3)c2c1	none (no result: PGK inhibitor, POLH inh, FEN1 inh, POLB inh, Pol iota inh)
Cc1cc(C)n2nc(SCN3C(=O)c4ccccc4C3=O)nc2n1	POLB inh 44.7µM, Pol iota inh inconclusive
COc1ccc(C(NC(=O)/C=C/c2ccco2)c2ccc(OC)cc2)cc1	POLH inh inconclusive, POLB inh 16µM, Pol iota inh inconclusive
CCN(CC)CCOc1ccc(Br)cc1	none (no result: PGK inhibitor)
Cc1ccc(S(=O)(=O)N2CCN(c3nc(-c4ncccn4)nc4ccccc34)CC2)cc1	none (no result: PGK inhibitor, POLH inh, POLB inh)
O=[N+]([O-])c1ccc(-[n+]2ccc3ccccc3c2)c([N+](=O)[O-])c1	POLK inh 79µM, Pol iota inh inconclusive (no result: POLB inh)
